Compounds with a hit are over-represented: about 2.2% of the library has one in this group of screens.
Autophagy HCS: autophagy modulation, high-content screen; MEF GFP-LC3 puncta imaging; test concentration mostly 10 µM; 0.98% of 190,000 active; calls only at 10 µM (by protocol);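 active = percentage of spot-positive cells more than 3 SD above its plate mean, without a fluorescence outlier flag or 80% toxicity; inconclusive = no clear call, values can overlap the other calls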
Arbovirus inh: blocks arbovirus infection. inhibition, % at 10 µM. arbovirus infection cell-based antiviral screen. 0.37% of 200,000 active. AID 1251; in the data active = inhibition above about 30%
HMGR II inh: E. faecalis class II HMG-CoA reductase inhibition; purified E. faecalis HMGR, NADPH absorbance 340 nm kinetic; inhibition, % at 10 µM; 0.41% of 190,000 active; AID 1066;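 active = inhibition above a set limit, the median over all tested compounds plus 3 SD, cut at about 9.5% in these data; inconclusive = no clear call, values can overlap the other calls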;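 note: enzyme runs in reverse so mevalonate oxidation gives rising NADPH absorbance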
p47phox inh: p47phox (human) inhibition | 0.53% of 220,000 active | p47phox/p22phox peptide binding, fluorescence polarization, 2 h | inhibition, % at 24.7 µM;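 active = inhibition above about 30%, limit read from the data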
Target sequence (P14598 whole entry, looked up): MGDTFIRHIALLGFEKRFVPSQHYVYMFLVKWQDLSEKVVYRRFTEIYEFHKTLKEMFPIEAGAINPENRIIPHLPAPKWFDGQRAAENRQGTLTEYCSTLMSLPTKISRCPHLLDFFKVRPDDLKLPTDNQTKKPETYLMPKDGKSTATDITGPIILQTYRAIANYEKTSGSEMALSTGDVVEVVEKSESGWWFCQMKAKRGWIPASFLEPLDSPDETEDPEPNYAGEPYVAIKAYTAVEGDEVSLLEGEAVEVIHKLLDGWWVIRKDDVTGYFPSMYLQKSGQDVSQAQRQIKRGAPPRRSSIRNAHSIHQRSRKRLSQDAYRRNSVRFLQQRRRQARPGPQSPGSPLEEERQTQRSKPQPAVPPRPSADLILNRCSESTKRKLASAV
Ins promoter up: MIN6 insulin promoter up-regulation; MIN6 insulin promoter-GFP reporter, high-content imaging; stronger effect = higher value; 0.3% of 190,000 active; AID 1625; z-score at 5 µM;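 active = z-score above 3 at 5 µM with at least 500 cells counted in the well; inconclusive = wells under 500 cells, flagged as cytotoxic or low count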
DTT redox prof: compounds producing H2O2 with reducing agent – biochemical, NIH compound library profiling, artefact control for MLSCN library redox annotation, primary screen | activation, % at 10 µM | 0.03% of 200,000 active | AID 878 | DTT-dependent redox cycling H2O2, phenol red/HRP absorbance; 100% = 100 µM peroxide control, 0% = buffer;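 active = activation of at least 50% relative to the plate's high and low controls in the primary single-dose screen; inactive = activation below 50%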;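 note: compound incubated with DTT at 0.8 mM final as the reducing agent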
Of the large screens only hits and unclear results are named; the others gave an inactive call.

Cc1ccccc1-c1nnc(NC(=O)c2cc3ccccc3oc2=O)s1	none
Cc1ccc(-c2csc(N3N=C(c4ccccc4)/C(=C\c4ccc(N(C)C)cc4)C3=O)n2)cc1	p47phox inh 51
O=c1oc(-c2ccccc2)nc2sc3c(c12)CCCC3	Arbovirus inh 31.8
C=CCNC(=O)c1c2c(nc3ccccc13)-c1ccccc1CC2	Ins promoter up 4.54
CCOC(=O)Cc1nn(Cc2ccccc2)c(=O)c2ccccc12	HMGR II inh 13.6
COC(=O)c1ccc(N2CCN(C)CC2)c(NC(=O)COc2ccc(OC)cc2)c1	Autophagy HCS active (no result: Ins promoter up)
Cc1ccc(C(=O)N[C@@H](C)CN2C3=NC[C@H](C(C)C)N3C[C@H]2Cc2ccc(O)cc2)cc1Br	Autophagy HCS active
Cc1cccc(-n2c3nc(=O)[nH]c(=O)c-3cc3cc([N+](=O)[O-])ccc32)c1	Arbovirus inh 38.2
CCN(CC)CCCNC(=O)c1cc2c(-c3ccc(Cl)cc3)nn(C)c2s1	Autophagy HCS active
Cc1cc(C(F)(F)F)c(C#N)c(SCC(=O)Nc2nc3ccccc3s2)n1	Autophagy HCS active
COc1ccc(-n2c(SCC(=O)Nc3sc4c(c3C#N)CCCC4)nnc2-c2ccccc2OC)cc1	none
CC(C)COC(=O)Nc1nnc(SCCOc2ccccc2)s1	HMGR II inh 13
O=C1Nc2ccc(F)cc2C12Nc1ccccc1-c1nnc(SCc3ccccc3F)nc1O2 (centres undefined)	p47phox inh 43.2
C/C(=N/NS(=O)(=O)c1ccc(C)cc1)c1cccc(NC(=O)c2cccc(Cl)c2)c1	none
C/C(=N\NC(=O)c1ccccc1)c1nc2ccccc2n1C	Arbovirus inh 41
COC(=O)C1=C(C)N(Cc2ccco2)C(=O)/C1=C\c1ccc(N(C)C)cc1	none
O=C(O)CC1(CC(=O)NCc2cc(F)cc3c2OCOC3)CCCCC1	none (no result: Autophagy HCS, Arbovirus inh, HMGR II inh, DTT redox prof)
Cc1ccc(NC(=O)C2CCCN(C(=O)c3ccc(Cl)cc3)C2)cc1C (centres undefined)	none
O=C1N=C(N2CCOCC2)S/C1=C/c1ccc(-c2ccc(F)cc2)o1	none
Cc1cc(NC(=O)CSc2nc3c(sc4ccccc43)c(=O)n2CCc2ccccc2)n[nH]1	p47phox inh 32
Cc1occc1C(=O)N/N=C/C1=C(N2CCOCC2)C(=C\c2ccc(Cl)cc2Cl)/CC1	Autophagy HCS active
Cc1cc(C(=O)CN2C(=O)NC3(CCCCC3)C2=O)c(C)n1C	none
O=C(OCC(=O)N1CCN(C(=O)c2ccco2)CC1)c1cc(-c2ccco2)nc2ccccc12	none
Cc1ccc(SCc2cc(-c3ccc(Cl)cc3)no2)cc1	Ins promoter up 3.1
Cc1cc(OCc2nn[nH]n2)c2c(C)c(Cc3ccccc3)c(=O)oc2c1	none
CC(C)Sc1nc2ccccc2n1CC(=O)O	none
COc1oc(-c2ccc(Cl)cc2)nc1C(F)(F)F	HMGR II inh 21 (no result: Ins promoter up)
CCOCCCNC(=S)NCCNc1nc2c(C)cccc2cc1C#N	Arbovirus inh 31
CCOC(=O)N/N=C\c1ccc(OC(=O)c2ccc3c(c2)OCO3)cc1	Autophagy HCS active
Cc1ccc(C(C)C)c(OCC(=O)NN=C(CCl)CCl)c1	none (no result: Autophagy HCS, Arbovirus inh, HMGR II inh, DTT redox prof)
CC(C)(C)[C@H]1C=C(C(=O)N2CCN(Cc3ccccc3)CC2)O[C@@H](OCc2ccc(CO)cc2)C1	none (no result: p47phox inh)
COc1ccccc1C(c1nnnn1Cc1ccccc1)N1CCN(C2CCCC2)CC1 (centres undefined)	none (no result: Ins promoter up)
Cc1cc(CNC(=O)Cc2ccccc2)c2ccccc2n1	Autophagy HCS active
O=C(Cc1ccc([N+](=O)[O-])cc1)Nc1ccc(Cl)cc1	p47phox inh 76.9
COCCn1c(SCc2nc3scc(-c4ccc(Cl)cc4)c3c(=O)[nH]2)nnc1-c1cccc(C)c1	Arbovirus inh 32
COc1ccc(S(=O)(=O)N(C)c2ccc(C(=O)N3CCCC3)cc2)cc1	HMGR II inh 9.7 (no result: Ins promoter up)
CCc1ccccc1NC(=S)N(CCN(C)C)C(C)c1cccnc1 (centres undefined)	none (no result: Ins promoter up)
Cc1ccc2oc(Nc3nc(-c4ccccc4)cc(=O)[nH]3)nc2c1	p47phox inh 45.3
COc1ccc(/C=C2\CCCc3c2nc2ccc(C)cc2c3C(=O)O)cc1O	none (no result: Autophagy HCS, Arbovirus inh, HMGR II inh, DTT redox prof)
COC(=O)C1=C(C)N(C)C(C)=C(C(=O)OC)C1c1ccc(C(=O)OC)cc1	none
COc1ccccc1N1CCN(C(=O)c2ccc(Cl)c(S(=O)(=O)NCc3ccco3)c2)CC1	Autophagy HCS active
Cc1nc2c(C(=O)NCCc3ccccc3)c[nH]n2c(=O)c1Cl	none
CCc1ccc(CN(C)C(=O)CCc2nnc(COc3ccccc3)o2)cc1	none (no result: HMGR II inh)
Cn1c(=O)c(Nc2ccc(Cl)cc2)c2c3c(cccc31)C(=O)c1ccccc1-2	Autophagy HCS active, Ins promoter up 15.1
COc1cccc(CN2CCN(C3CCN(c4ccccc4C)CC3)CC2CCO)c1 (centres undefined)	HMGR II inh 11
O=C(CCCOc1ccccc1)Nc1ccc(Cl)cn1	none
CCOC(=O)N1CCN(C(=O)c2cc(S(=O)(=O)N3CCCC3)cn2C)CC1	Ins promoter up 3.05
CC(=O)Nc1c2c3c(cccc3n(C)c1=O)C(=O)c1ccccc1-2	none (no result: Ins promoter up)
Cc1ccc(-n2nnnc2-c2cccc(C)c2)cc1	none
Cc1nnc(SCc2ccccc2Cl)n1CC1CCCO1 (centres undefined)	HMGR II inh 16 (no result: Ins promoter up)
CCc1ccc(N2CC(C(=O)Nc3nccs3)CC2=O)cc1 (centres undefined)	none
COc1ccc(C2C(C#N)=C(C)NC(C)=C2C(=O)OC(C)C)c(OC)c1 (centres undefined)	none
CCCCn1c(Oc2ccc(C(=O)OC)cc2)nc2c1c(=O)n(C)c(=O)n2C	Autophagy HCS active
COC(=O)c1ccc2c(=O)[nH]c(CSc3nc(-c4ccc(F)cc4)cs3)nc2c1	none
CC1(C)CC(=O)c2c(O)c(-c3ccccc3)c(=O)n(-c3ccccc3)c2C1	none
N#CCc1c(C#N)c(N)nc(N2CCCC(CO)C2)c1C#N (centres undefined)	Autophagy HCS active
CCc1ccc(CN2CCCC(CNS(=O)(=O)c3ccc(OC)cc3)C2)cc1 (centres undefined)	Autophagy HCS active
Clc1cccc2c1Sc1ccccc1CC2N1CCNCC1 (centres undefined)	none
Cc1csc(SCC(=O)Nc2ccccc2[N+](=O)[O-])n1	none (no result: Ins promoter up)
Cc1ccc(N2C(=N)/C(=C3/Nc4ccccc4S3)C(c3ccccc3)C2=O)cc1 (centres undefined)	Autophagy HCS active
COc1ccc(N2CCN(C(=O)C3(C)CC3(Cl)Cl)CC2)cc1 (centres undefined)	none
CNS(=O)(=O)c1cccc(C(=O)OCC(=O)Nc2ccc(Cl)cn2)c1	none (no result: Autophagy HCS, Arbovirus inh, HMGR II inh, DTT redox prof)
O=[N+]([O-])c1ccc(S(=O)(=O)NCCc2ccncc2)cc1	none
CCCCn1c(SCC(=O)N2CCN(c3ccccc3)CC2)nc2ccsc2c1=O	Arbovirus inh 34
CSc1nc(C)c(CCOC(=O)c2ccccc2)c(=O)[nH]1	none (no result: Ins promoter up)
Cc1cc(C)c[n+](-c2nc3ccccc3nc2[N-]S(=O)(=O)c2ccc(Br)s2)c1	Autophagy HCS active
CN(C)c1ccc(/C=C(/C#N)C(=O)NCc2ccccc2)o1	Autophagy HCS active, Ins promoter up 16.1
Cc1c(NC2=NC(C)(C)Cc3ccccc32)c(=O)n(-c2ccccc2)n1C	HMGR II inh 11.4

From PubChem
